From PubChem BioAssay (NCATS)
Results filed as inconclusive are left out. Values without a mark were called inactive. The source made the active and inactive calls. The call rests on the fitted dose curve; in most records, active means well fitted inhibition curve with a large enough effect; inconclusive means small, poorly fitted or top-dose-only effect; inactive means flat fitted curve, though single readings scatter.

tested on: DFO2036; assay: qHTS profiling for inhibitors of Plasmodium falciparum proliferation (AID 504749); further: nearly all actives have a fitted effect of over 60% in size;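 on activity, negative = inhibition: 0% = DMSO vehicle and full inhibition = artemisinin control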; conditions: P. falciparum in erythrocytes, SYBR Green DNA, 72 h; series mostly up to 28.7 µM; activity, negative = inhibition: at the top concentration
Source text: NIH National Institute of Allergy and Infectious Diseases [NIAID] NIH Chemical Genomics Center [NCGC] MLPCN Grant: None Assay Provider: Xinzhuan Su, NIAID NCGC Assay Overview: Plasmodium falciparum is a virulent malarial parasite that kills 1-2 million people worldwide each year. Transmitted by mosquitoes, the sporozoite form of the parasite enters the blood stream to infect hepatocytes, where they become merozoites that infect red blood cells (erythrocytes). Within erythrocytes, merozoites begin a […] cycle of growth and division, after which the parasite is released to infect new red blood cells. Gametocytes, which form within erythrocytes as well, circulate in the bloodstream and are ingested by the mosquito, thereby completing the life cycle. To profile malarial isolates for differential chemical responses and to identify inhibitors of malarial growth, an assay that measures P. falciparum growth and replication within erythrocytes was employed. This assay uses a DNA binding fluorescent dye (SYBR Green) to detect parasite DNA following cell lysis. Because mature erythrocytes lack DNA, only Plasmodium-derived DNA is detected.
NCGC Assay Protocol Summary: The SYBR Green viability assay was adapted from a method described previously (Plouffe et al., 2008). For screening 3 ul culture medium was dispensed into 1536 well black clear bottom plates (Aurora Biotechnologies) using a Multidrop Combi (Thermo Fisher Scientific Inc.), 23 nL compounds in DMSO were added by a pin tool (Kalypsys), and 5 ul of erythrocytes infected with P. falciparum (0.3% parasitemia, 2.5% hematocrit final concentration) were added. The plates were incubated at 37 C in a humidified incubator in 5% CO2 for 72 h, and 2 ul lysis buffer (20 mM Tris HCl, 10 mM EDTA, 0.16% saponin, 1.6% triton X, 10X SYBR Green I supplied as 10,000X […] by Invitrogen) was added to each well. The plates were mixed for 25 sec with gentle shaking and incubated overnight at room temperature in the dark. The following morning, fluorescence intensity at 485(14) nm excitation and 535(25) nm emission wavelengths was measured on an EnVision (Perkin Elmer) plate reader. Plate reads were normalized relative to the control inhibitor (0.29 uM artemisinin) and vehicle (DMSO) wells present on each plate and then corrected by an algorithm using vehicle-only control plates at the beginning and end of the compound plate stack.
Potency means the concentration at half of the fitted maximal effect.

SMILES	Potency	activity, negative = inhibition
CC[C@H]1CN2CCc3cc(OC)c(OC)cc3[C@H]2C[C@@H]1C[C@@H]1NCCc2cc(OC)c(OC)cc21	0.316 µM (active)	–
Nc1ccn([C@@H]2O[C@H](CO)[C@H](O)C2(F)F)c(=O)n1	0.282 µM (active)	–
Nc1ccc(S(=O)(=O)Nc2ncccn2)cc1	–	4.3% [at 12.8 µM]
COC(=O)C[C@](O)(CCCC(C)(C)O)C(=O)O[C@@H]1C(OC)=C[C@]23CCCN2CCc2cc4c(cc2[C@H]13)OCO4	0.0224 µM (active)	–
COc1c(N2C[C@@H]3CCCN[C@H]3C2)c(F)cc2c(=O)c(C(=O)O)cn(C3CC3)c12	–	-29.5%
C[C@H]1C[C@@H]2[C@@H]([C@@H](O)C[C@@]3(C)[C@H]2CC[C@]3(O)C(=O)CO)[C@@]2(C)C=CC(=O)C=C12	–	4.95% [at 12.8 µM]
CC1(C)O[C@@H]2C[C@@H]3[C@H]4C[C@@H](F)C5=CC(=O)C=C[C@]5(C)[C@@]4(F)[C@@H](O)C[C@]3(C)[C@]2(C(=O)CO)O1	–	10.2%
O=c1[nH]c(=O)n(C2CCCO2)cc1F (stereo not given)	–	1.58%
COc1cc(C(=O)NS(=O)(=O)c2ccccc2C)ccc1Cc1cn(C)c2ccc(NC(=O)OC3CCCC3)cc12	–	-6.72%
CCC1=C[C@@H]2CN(C1)Cc1c([nH]c3ccccc13)[C@@](C(=O)OC)(c1cc3c(cc1OC)N(C)[C@@H]1[C@@](O)(C(=O)OC)[C@H](OC(C)=O)[C@]4(CC)C=CCN5CC[C@]31[C@@H]54)C2	2.51 µM (active)	–
COC(=O)C1=C(C)NC(C)=C(C(=O)OCCN2CCN(C(c3ccccc3)c3ccccc3)CC2)C1c1cccc([N+](=O)[O-])c1 (stereo not given)	1.78 µM (active)	–
O=C(O)CO.[NH2-].[NH2-].[Pt+2]	–	13.8%
CC=CC1=C(C(=O)O)N2C(=O)[C@H](NC(=O)[C@H](N)c3ccc(O)cc3)[C@@H]2SC1	–	-2.78%
Nc1ccn([C@@H]2CS[C@H](CO)O2)c(=O)n1	inactive	–
CN1c2cc(O)c(N=NC(N)=O)cc2CC1S(=O)(=O)O (stereo not given)	–	-4.45%
